Data published in PubChem BioAssay (EPA / NIEHS).
Active and inactive are the calls of the source. The calls were made as follows: active = hit-call score of the fitted dose curve at least 0.9, where 1 is the maximum; inactive = score below 0.9.

Each molecule was assayed on DNA damage-inducible transcript 3 (DDIT3), DDIT3 (gene 1649) (assay: LTEA_HepaRG_DDIT3: Life Technologies and Expression Analysis (LTEA) Assay for DNA damage-inducible transcript 3 (DDIT3) using HepaRG (AID 2283488)). Conditions: mRNA level, 48 h; actives raise or lower the signal.
Method: LTEA_HepaRG is a cell based, multiplexed-readout assay that uses HepaRG, a human liver cell line, with measurements taken at 48 hours after chemical dosing on a 96-well plate.LTEA_HepaRG_DDIT3 is one of 102 assay component(s) measured in the LTEA HepaRG cell culture assay. It is a marker of Oxidative Stress.Data from the assay component LTEA_HepaRG_DDIT3 was analyzed into 1 endpoint. This assay endpoint, LTEA_HepaRG_DDIT3, was analyzed with bidirectional fitting relative to DMSO as the negative control and baseline of activity. Using a type of inducible reporter, measures of mRNA induction for gain or loss-of-signal activity can be used to understand regulation of transcription factor activity. To generalize the intended target to other relatable targets, this assay endpoint is annotated to the dna binding intended target family, where the subfamily is basic leucine zipper.
A total of 1060 chemcials from the ToxCast library were tested in eight-point concentration-response experiments. Cell culture and cytotoxicity assays were conducted at Thermo Fisher Scientific's Custom Services facility (Madison, WI). A single lot of human HepaRG cells (Thermo Fisher Scientific, Frederick, MD) was used for the cell culture experiments. 96-well format collagen type I coated plates of human HepaRG cells were prepared using established methods. Briefly, cryopreserved HepaRG cells were thawed, plated at a density of approximately 100,000 cells/well in HepaRG Thaw, Plate, and General Purpose media (HPRG770, Thermo Fisher Scientific), and incubated for 48 hours. 0.5% DMSO was selected as vehicle control to balance the requisite need of DMSO in HepaRG cultures to maintain differentiation (for example, baseline metabolism, proportions of hepatocytes vs. cholangiocytes), while enabling further hepatic receptor pathway activation (for example, PXR and CAR) in response to chemical exposure. 48 hours after plating, the culture medium was replaced with HepaRG Serum-Free Incudtion Media. Cells were exposed to each test chemical in duplicate and maintained in CO2 incubators for another 48 hours. Chemical plates were thawed to room temperature and 200x concentrations of treatment groups were prepared. 8-point conentration-reponse curves were made with the highest exposure at 100 uM, followed by half-log dilutions, all in 0.5% DMSO. Each test plate contained variouse controls, induction positive controls (1mM phenobarbital), cytotoxicity positive controls ([…] aflatoxin B1), vehicle controls (0.5% DMSO), and total lysis controls (0.5% DMSO). Cell morphology images were taken using an Essen IncuCyte FLR automated microscope, with six 96-well plates imaged in about 24 minutes. Images were captured and exported and JPEG files. Spent culture media was transfered to black-well plates for the LDH assay, and remaining media was sorted at -80 C for later use. Cells were treated with RLT buffer and frozen until shipped for gene expression analysis. Total RNA was isolated from the cell suspension in 75 uL of Buffer RLT (Qiagen, Germantown, MD 20874) by Quintiles/Expression Analysis (Durham, NC) using a custom isolation procedure. Total RNA from each plate well was transferred to a preamplification plate. Fluidigm's 96.96 Dynamic ArrayTM (Fluidigm, Amsterdam, the Netherlands) technology was used for gene expression analyses by quantitative reverse transcription polymerase chain reaction (qRT-PCR, performed by Quintiles/Expression Analysis, Durham, NC)89. Standard TaqManTM Assays (Applied Biosystems/ThermoFisher Scientific, Foster City, CA) were used to assess the expression of 93 genes selected based on their selectivity and sensitivity to important hepatic receptors known to be modulated by environmental chemicals; importance in human hepatocyte functionality; and hepatotoxicity. […]

SMILES | outcome | AC50
CC(C)(C)OOC(C)(C)CCC(C)(C)OOC(C)(C)C | inactive | –
Clc1ccccc1Cl | inactive | –
Cc1ccc([N+](=O)[O-])cc1 | inactive | –
Cc1cc(N=Nc2ccccc2C)ccc1N | inactive | –
CN(C)C(=O)Nc1ccc(Cl)cc1 | inactive | –
CCCCCOC(=O)c1ccccc1C(=O)OCCCCC | inactive | –
CCC[CH2][Sn]([Cl])([CH2]CCC)[CH2]CCC | – | 2.28 µM (active)
O=C(Oc1ccc(Br)cc1)N1CCN2CCC1CC2 | inactive | –
O=C(N[C@H](c1ccccc1)[C@@H]1CN2CCC1CC2)c1c(Cl)ccc(C(F)(F)F)c1Cl | – | 36.3 µM (active)
Cc1ccc(N)cc1 | inactive | –
COP(=S)(OC)SCN1C(=O)c2ccccc2C1=O | inactive | –
CCCCOC(=O)c1ccccc1C(=O)OCc1ccccc1 | inactive | –
C[C@]12C=CC3=C4CCC(=O)C=C4CC[C@H]3[C@@H]1CC[C@@H]2O | inactive | –
O=P(OCCCl)(OCCCl)OCCCl | inactive | –
CCNS(=O)(=O)C(F)(F)C(F)(F)C(F)(F)C(F)(F)C(F)(F)C(F)(F)C(F)(F)C(F)(F)F | inactive | –
Cc1cccc(N)c1N | inactive | –
O=C(O)C1C2CCC(O2)C1C(=O)O (stereo not given) | – | 50 µM (active)
Nc1cc(Cl)cc(C(=O)O)c1Cl | inactive | –
CS(=O)(=O)NC(=O)c1cc(Oc2ccc(C(F)(F)F)cc2Cl)ccc1[N+](=O)[O-] | inactive | –
Nc1ccc(Oc2ccc(N)cc2)cc1 | inactive | –

SMILES | outcome | AC50
CCCSC(=O)N(CCC)CCC | inactive | –
OCCOCCO | inactive | –
COc1cc(C=O)cc2c1[C@H](COC(N)=O)[C@]1(OC(C)=O)ON2C[C@H]2[C@@H]1N2C(C)=O | – | 15.8 µM (active)
O=C(Nc1ccccc1)c1ccccc1I | inactive | –
COC(=O)c1ccccc1N | inactive | –
CC(C)(OOC(C)(C)c1ccccc1)c1ccccc1 | inactive | –
CCC12COCN1COC2 | inactive | –
CCCCCCCCn1sccc1=O | inactive | –
ClC1=C(Cl)C2(Cl)C3C(Cl)C=CC3C1(Cl)C2(Cl)Cl (stereo not given) | inactive | –
C[N+](C)(C)CC1CO1 (stereo not given) | inactive | –
Oc1ccc2ccc3cccc4ccc1c2c34 | inactive | –
ClC1=C(Cl)[C@]2(Cl)[C@H]3[C@H]([C@@H]4C=C[C@H]3C4)[C@@]1(Cl)C2(Cl)Cl | inactive | –
c1ccc(C2CO2)cc1 (stereo not given) | inactive | –
CCOC(=O)[C@]1(c2ccccc2)Oc2ccccc2[C@@H]1N | – | 76.8 µM (active)
CCCCCCCCOC(=O)c1ccc(C(=O)OCCCCCCCC)c(C(=O)OCCCCCCCC)c1 | inactive | –
Clc1ccc(C(c2ccc(Cl)cc2)C(Cl)(Cl)Cl)cc1 | – | 50 µM (active)
CN(C)[C@@H]1C(=O)C(C(N)=O)=C(O)[C@@]2(O)C(=O)C3=C(O)c4c(O)cccc4[C@@](C)(O)[C@H]3C[C@@H]12 | inactive | –
[Cl-].[Cl-].[Hg+2] | inactive | –
CC(C)N(Cc1ccccc1)C(=O)C(C)(C)C | inactive | –
Cc1ccc(N=C=O)cc1N=C=O | – | 13.3 µM (active)
